Common to all, as to assay: DAPPL (digital affinity profiling via proximity ligation, sequencing); 10 mM Tris-HCl pH 7.5, 50 mM NaCl, 1 mM DTT, 4% glycerol, room temperature, 30 min; GST-TFs on glutathione beads, 16-mer random dsDNA library, 0.1% formaldehyde crosslink after washing; high values mean tight binding
What all share (conditions): protein: recombinant; tags: N-terminal GST; dsDNA, one strand shown

One test concerns the target CRX (Homo sapiens, UniProt O43186 1-299). The procedure, abridged: (§1)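 GST fusions of human transcription factors were expressed in yeast and captured with glutathione beads. Once given DNA barcodes and pooled alongside a tag-only sample, they were incubated for 30 min at room temperature with 200 nmole of a random double-stranded 16-mer DNA library in Tris/NaCl/DTT/glycerol buffer, then washed, crosslinked (0.1% formaldehyde), proximity-ligated, PCR-amplified and sequenced on an Illumina NextSeq500. The binding signal of each hexamer is its read frequency for a factor divided by its frequency for the tag-only sample.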

A further test addresses SPI1 (Homo sapiens, UniProt P17947 1-270). In short, it runs like this:
as §1

Another test concerns the target T1, ELF3 (Homo sapiens, UniProt P78545 1-371).
T1 sequence: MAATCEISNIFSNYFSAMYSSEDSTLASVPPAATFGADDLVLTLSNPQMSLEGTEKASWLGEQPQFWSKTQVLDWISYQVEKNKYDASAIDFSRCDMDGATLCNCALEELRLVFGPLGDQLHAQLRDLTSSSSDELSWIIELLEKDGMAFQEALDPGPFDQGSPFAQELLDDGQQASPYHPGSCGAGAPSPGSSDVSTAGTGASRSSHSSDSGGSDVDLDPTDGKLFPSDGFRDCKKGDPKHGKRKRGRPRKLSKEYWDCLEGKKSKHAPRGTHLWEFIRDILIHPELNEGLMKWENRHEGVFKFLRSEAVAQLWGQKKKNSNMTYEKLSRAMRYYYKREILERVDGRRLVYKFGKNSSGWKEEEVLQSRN
The procedure, abridged:
as §1

Another test deals with ETV6 (Homo sapiens, UniProt P41212 1-452). In short, it runs like this: as §1
ETV6, sequence (P41212 whole entry): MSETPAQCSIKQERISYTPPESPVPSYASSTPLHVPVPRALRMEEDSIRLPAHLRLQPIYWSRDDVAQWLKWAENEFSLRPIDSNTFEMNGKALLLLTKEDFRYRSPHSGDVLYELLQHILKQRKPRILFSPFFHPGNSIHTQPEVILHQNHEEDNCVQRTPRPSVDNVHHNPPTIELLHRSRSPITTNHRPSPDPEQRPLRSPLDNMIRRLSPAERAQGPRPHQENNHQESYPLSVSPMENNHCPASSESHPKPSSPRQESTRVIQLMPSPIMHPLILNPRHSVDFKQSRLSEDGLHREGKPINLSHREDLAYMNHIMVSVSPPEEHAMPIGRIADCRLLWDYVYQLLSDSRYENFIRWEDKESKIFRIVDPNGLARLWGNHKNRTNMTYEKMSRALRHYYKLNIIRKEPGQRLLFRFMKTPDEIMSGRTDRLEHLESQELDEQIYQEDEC
In another test the target is T2, SPDEF (Homo sapiens, UniProt O95238 1-335).
T2 sequence: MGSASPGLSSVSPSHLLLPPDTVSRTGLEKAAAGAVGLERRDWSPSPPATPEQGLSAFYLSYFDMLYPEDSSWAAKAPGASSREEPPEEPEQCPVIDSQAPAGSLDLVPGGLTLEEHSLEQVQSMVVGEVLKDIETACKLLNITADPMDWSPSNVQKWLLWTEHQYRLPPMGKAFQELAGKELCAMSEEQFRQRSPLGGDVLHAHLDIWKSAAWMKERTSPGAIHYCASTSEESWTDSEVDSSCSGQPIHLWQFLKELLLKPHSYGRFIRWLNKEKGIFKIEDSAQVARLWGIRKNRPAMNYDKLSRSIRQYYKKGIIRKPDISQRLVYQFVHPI
The procedure, abridged: as §1

In the next test the target is T3, GABPA (Homo sapiens, UniProt Q06546 1-454).
T3 sequence: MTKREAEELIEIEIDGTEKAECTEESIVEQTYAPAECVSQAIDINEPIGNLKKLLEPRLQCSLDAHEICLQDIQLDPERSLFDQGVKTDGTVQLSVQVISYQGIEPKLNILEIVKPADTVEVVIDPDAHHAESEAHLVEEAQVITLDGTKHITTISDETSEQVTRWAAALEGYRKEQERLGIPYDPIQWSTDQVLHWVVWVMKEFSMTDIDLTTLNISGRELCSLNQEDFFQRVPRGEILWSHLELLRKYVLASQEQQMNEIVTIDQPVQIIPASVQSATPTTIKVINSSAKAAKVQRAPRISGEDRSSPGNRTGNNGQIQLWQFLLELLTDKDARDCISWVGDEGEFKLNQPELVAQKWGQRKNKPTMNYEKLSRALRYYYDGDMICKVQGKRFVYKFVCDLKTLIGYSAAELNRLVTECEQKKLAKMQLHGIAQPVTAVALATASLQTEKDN
In short, it runs like this: as §1

Another test has as its target T4, ELK3 (Homo sapiens, UniProt P41970 1-407).
T4 sequence: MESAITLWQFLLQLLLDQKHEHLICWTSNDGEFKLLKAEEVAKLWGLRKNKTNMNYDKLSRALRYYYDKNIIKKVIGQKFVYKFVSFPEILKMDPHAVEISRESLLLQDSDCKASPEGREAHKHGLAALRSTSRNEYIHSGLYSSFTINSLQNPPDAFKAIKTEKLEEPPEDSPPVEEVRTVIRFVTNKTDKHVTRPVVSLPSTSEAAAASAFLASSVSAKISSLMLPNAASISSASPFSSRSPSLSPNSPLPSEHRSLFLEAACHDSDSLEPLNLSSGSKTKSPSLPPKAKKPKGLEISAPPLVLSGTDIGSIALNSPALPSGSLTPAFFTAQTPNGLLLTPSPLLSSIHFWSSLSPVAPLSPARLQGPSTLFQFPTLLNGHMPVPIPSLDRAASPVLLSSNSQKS
In short, it runs like this: as §1

A further test has as its target T5, ERF (Homo sapiens, UniProt P50548 1-548).
T5 sequence: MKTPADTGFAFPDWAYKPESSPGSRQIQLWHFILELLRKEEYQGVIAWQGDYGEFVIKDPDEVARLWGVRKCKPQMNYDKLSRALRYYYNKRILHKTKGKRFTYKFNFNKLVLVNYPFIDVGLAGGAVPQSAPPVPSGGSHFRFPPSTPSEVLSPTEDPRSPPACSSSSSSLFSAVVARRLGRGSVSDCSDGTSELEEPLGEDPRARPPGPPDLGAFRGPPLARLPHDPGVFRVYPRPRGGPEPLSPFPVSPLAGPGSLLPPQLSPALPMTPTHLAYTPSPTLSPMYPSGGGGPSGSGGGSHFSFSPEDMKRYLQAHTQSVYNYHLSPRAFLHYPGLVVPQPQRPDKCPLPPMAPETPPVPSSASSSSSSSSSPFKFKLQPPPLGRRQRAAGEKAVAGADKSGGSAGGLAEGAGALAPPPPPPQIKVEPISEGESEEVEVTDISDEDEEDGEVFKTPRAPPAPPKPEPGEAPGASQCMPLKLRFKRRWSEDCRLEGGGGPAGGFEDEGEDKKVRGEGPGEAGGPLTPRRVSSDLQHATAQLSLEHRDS
The procedure, abridged: as §1

For a further test, the target named is T6, ERG (Homo sapiens, UniProt P11308 1-479).
T6 sequence: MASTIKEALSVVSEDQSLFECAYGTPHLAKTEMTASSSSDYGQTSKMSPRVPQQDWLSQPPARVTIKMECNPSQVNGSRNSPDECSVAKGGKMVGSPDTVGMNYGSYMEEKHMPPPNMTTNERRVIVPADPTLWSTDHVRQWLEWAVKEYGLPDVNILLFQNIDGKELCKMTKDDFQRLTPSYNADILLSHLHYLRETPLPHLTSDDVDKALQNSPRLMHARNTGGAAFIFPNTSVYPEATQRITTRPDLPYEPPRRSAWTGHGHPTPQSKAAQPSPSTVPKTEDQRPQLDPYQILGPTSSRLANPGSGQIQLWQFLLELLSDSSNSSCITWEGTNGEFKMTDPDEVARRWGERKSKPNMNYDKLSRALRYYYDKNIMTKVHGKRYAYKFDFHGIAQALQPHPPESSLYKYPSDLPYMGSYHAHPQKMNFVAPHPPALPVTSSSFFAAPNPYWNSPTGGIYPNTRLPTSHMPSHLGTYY
In short, it runs like this:
as §1

Another test concerns the target T7, EHF (Homo sapiens, UniProt Q9NZC4 1-300).
T7 sequence: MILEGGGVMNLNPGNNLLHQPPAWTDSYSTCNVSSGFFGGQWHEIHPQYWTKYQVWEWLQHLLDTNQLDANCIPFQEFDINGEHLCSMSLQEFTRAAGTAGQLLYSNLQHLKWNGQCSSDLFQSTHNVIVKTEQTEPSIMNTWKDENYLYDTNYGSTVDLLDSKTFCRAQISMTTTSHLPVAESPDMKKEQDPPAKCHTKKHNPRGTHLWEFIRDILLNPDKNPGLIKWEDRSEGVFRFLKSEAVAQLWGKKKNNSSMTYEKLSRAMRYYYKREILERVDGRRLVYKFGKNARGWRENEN
The procedure, abridged: as §1

In another test the target is SPIB (Homo sapiens, UniProt Q01892 1-262). In short, it runs like this: as §1
SPIB, sequence (Q01892 whole entry): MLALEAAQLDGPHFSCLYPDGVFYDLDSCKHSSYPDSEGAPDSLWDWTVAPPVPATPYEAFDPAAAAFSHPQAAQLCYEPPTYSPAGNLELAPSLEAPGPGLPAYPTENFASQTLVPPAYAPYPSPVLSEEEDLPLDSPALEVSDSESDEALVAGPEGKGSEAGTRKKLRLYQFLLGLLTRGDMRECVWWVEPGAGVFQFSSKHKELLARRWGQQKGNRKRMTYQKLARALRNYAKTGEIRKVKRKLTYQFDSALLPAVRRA
A further test has as its target ETV1 (Homo sapiens, UniProt P50549 1-477). The procedure, abridged: as §1
The target in the next test is T8, ETS2 (Homo sapiens, UniProt P15036 1-469).
T8 sequence: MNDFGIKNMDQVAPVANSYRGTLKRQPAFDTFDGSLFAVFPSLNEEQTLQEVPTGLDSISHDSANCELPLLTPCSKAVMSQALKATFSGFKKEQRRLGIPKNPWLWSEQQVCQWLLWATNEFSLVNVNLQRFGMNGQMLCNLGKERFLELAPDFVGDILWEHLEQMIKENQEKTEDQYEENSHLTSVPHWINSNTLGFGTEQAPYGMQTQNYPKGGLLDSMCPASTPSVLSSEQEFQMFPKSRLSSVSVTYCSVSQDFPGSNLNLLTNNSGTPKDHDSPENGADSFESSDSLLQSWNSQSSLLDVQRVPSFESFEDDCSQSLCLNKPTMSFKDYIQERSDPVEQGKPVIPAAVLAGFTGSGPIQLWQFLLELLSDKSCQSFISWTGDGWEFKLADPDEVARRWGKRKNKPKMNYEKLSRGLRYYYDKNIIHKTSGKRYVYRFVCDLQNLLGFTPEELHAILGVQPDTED
The procedure, abridged:
as §1

The target of the next test is T9, ETV7 (Homo sapiens, UniProt Q9Y603 1-341).
T9 sequence: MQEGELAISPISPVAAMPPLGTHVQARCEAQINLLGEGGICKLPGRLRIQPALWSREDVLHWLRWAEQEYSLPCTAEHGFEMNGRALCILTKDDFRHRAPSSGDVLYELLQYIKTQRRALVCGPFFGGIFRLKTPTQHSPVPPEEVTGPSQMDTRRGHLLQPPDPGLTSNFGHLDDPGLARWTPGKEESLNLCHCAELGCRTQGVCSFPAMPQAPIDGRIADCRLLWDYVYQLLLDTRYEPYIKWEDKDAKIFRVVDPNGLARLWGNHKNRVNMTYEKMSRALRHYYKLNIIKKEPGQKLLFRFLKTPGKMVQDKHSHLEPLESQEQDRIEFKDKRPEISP
In short, it runs like this:
as §1

The target in a further test is T10, ELF5 (Homo sapiens, UniProt Q9UKW6-2 1-255).
T10 sequence: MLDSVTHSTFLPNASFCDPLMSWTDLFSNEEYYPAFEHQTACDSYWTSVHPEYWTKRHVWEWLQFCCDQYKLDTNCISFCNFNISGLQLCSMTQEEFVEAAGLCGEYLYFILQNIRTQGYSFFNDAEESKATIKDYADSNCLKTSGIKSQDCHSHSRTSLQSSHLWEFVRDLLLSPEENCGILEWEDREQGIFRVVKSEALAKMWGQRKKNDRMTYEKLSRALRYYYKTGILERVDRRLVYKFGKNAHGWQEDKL
In short, it runs like this: as §1

The target in the next test is T11, ETV3 (Homo sapiens, UniProt P41162-2 1-143).
T11 sequence: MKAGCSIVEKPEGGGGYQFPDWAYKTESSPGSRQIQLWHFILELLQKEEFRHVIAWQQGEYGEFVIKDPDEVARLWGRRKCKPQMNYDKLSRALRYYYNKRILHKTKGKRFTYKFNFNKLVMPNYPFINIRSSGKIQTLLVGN
In short, it runs like this: as §1

For ten sequences, binding signal results are on record in publication PMC7862700, “An all-to-all approach to the identification of sequence-specific readers for epigenetic DNA modifications on cytosine”.

CRX, sequence (O43186 whole entry, the tested form may be a part): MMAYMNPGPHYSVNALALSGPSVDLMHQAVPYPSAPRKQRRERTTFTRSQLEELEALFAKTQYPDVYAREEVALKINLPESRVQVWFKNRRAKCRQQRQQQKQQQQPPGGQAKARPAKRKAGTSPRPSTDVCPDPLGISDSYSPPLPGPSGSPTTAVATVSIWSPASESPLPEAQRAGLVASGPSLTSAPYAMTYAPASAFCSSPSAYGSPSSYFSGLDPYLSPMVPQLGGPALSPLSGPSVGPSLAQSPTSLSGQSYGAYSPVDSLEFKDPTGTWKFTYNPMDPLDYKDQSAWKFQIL
ETV1, sequence (P50549 whole entry): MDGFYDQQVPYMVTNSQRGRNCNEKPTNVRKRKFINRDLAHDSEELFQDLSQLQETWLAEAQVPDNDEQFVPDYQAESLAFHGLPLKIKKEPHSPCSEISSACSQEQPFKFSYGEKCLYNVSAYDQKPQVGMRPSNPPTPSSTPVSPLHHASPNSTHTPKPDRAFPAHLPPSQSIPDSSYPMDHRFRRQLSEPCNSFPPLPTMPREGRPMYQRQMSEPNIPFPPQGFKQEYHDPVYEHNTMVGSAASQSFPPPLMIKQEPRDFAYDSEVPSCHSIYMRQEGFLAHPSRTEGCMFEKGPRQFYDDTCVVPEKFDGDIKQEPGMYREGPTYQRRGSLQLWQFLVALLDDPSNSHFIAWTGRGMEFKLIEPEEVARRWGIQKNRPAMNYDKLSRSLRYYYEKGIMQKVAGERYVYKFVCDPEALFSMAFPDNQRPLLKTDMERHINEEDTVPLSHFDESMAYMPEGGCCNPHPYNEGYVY

As to GGGGAT, the binding signal with CRX was 1.21 fold enrichment (6-mer frequency, TF over GST control).

For TAAGTG, in the test with CRX, the binding signal was 1.14 fold enrichment (6-mer frequency, TF over GST control).

Regarding AGTACG, the binding signal with SPI1 is 1.02 fold enrichment (6-mer frequency, TF over GST control); in the test with ELF3 it was 1.01 fold enrichment (6-mer frequency, TF over GST control); in the test with ETV6, 1.03 fold enrichment (6-mer frequency, TF over GST control).

As for ACCGGT, the binding signal was 1.01 fold enrichment (6-mer frequency, TF over GST control) with ELF3 and 1.02 fold enrichment (6-mer frequency, TF over GST control) in the test with SPDEF.

For the sequence CGCCGT, the binding signal in the test with GABPA was 1.01 fold enrichment (6-mer frequency, TF over GST control).

Regarding AGTTAT, the binding signal in the test with ELK3 was 1 fold enrichment (6-mer frequency, TF over GST control); in the test with ELF3, 1.08 fold enrichment (6-mer frequency, TF over GST control).

With AGCTTG, the binding signal with GABPA was 1.02 fold enrichment (6-mer frequency, TF over GST control); with CRX it was 1.04 fold enrichment (6-mer frequency, TF over GST control).

On to TACGGG, for which the binding signal with ELF3 was 1.01 fold enrichment (6-mer frequency, TF over GST control); with ERF it was 1.08 fold enrichment (6-mer frequency, TF over GST control).

Turning to GCGTAA, the binding signal with CRX is 1.03 fold enrichment (6-mer frequency, TF over GST control).

As for GGATGA, the binding signal is 1.01 fold enrichment (6-mer frequency, TF over GST control) with ERG; 1 fold enrichment (6-mer frequency, TF over GST control) in the test with EHF; 1.06 fold enrichment (6-mer frequency, TF over GST control) in the test with SPIB; 1.11 fold enrichment (6-mer frequency, TF over GST control) with CRX; 1.05 fold enrichment (6-mer frequency, TF over GST control) in the test with ETV1; 1.1 fold enrichment (6-mer frequency, TF over GST control) with ETS2. Besides, the binding signal with SPDEF is 1.11 fold enrichment (6-mer frequency, TF over GST control); with ETV7, 1.06 fold enrichment (6-mer frequency, TF over GST control); with ELF5 it was 1.11 fold enrichment (6-mer frequency, TF over GST control); in the test with ETV3, 1.03 fold enrichment (6-mer frequency, TF over GST control).
